PubChem BioAssay (NCATS)
Inconclusive results are not listed. Active and inactive are the calls of the source. Calls follow the shape of the dose curve; as a rule, active = well fitted curve in the direction sought with a large enough effect; inconclusive = small, poorly fitted or top-dose-only effect, or another doubt; inactive = no such curve, though single readings can be large; an effect the other way counts as inactive or inconclusive.

How the values were obtained:
[1] = qHTS of pediatric cancer cell lines to identify multiple opportunities for drug repurposing: Primary screen for control Hh wild type fibroblast cells (AID 1347106);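 also: series mostly up to about 46 µM; % is scaled to controls: 0 for no effect and ±100 for the full control effect; a drop in luminescence marks cytotoxicity and a rise apparent proliferation; nearly all actives have a fitted effect of over 55% in size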
Procedure, shortened: (§1)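 Viability after 48 h compound treatment at 37C, 500-1,000 cells/well, read as ATP luminescence with CellTiter-Glo. Primary screens used 11-point (MIPE, 0.78 nM-46 µM) or 8-point (NPC, 0.59 nM-46 µM) final concentrations; follow-up screens used 11-point dilutions.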

[2] = qHTS of pediatric cancer cell lines to identify multiple opportunities for drug repurposing: Primary screen for Rh30 cells (AID 1347107); also: series mostly up to about 46 µM; % is scaled to controls: 0 for no effect and ±100 for the full control effect; nearly all actives have a fitted effect of over 75% in size
Procedure, shortened: as §1

[3] = qHTS of pediatric cancer cell lines to identify multiple opportunities for drug repurposing: Primary screen for Rh41 cells (AID 1347108); also: nearly all actives have a fitted effect of over 70% in size; also: potency is read from the fitted curve at half-maximal effect;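 as to activity change, negative = cytotoxic: series mostly up to about 46 µM; luminescence drop marks cytotoxic hits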
Procedure, shortened: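 ATP-based luminescence (CellTiter-Glo) quantifies viability after a 48-hour exposure. Compounds are dosed across 8 or 11 final concentrations; DMSO and 2.3 µM bortezomib serve as controls.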

[4] = qHTS of pediatric cancer cell lines to identify multiple opportunities for drug repurposing: Confirmatory screen for NB1643 cells (AID 1347109);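 also: plate controls were DMSO for no effect and bortezomib for full effect; nearly all actives have a fitted effect of over 45% in size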
Procedure, shortened: as §1

[5] = qHTS of pediatric cancer cell lines to identify multiple opportunities for drug repurposing: Confirmatory screen for A673 cells (AID 1347110); also: nearly all actives have a fitted effect of over 65% in size; also: potency is read from the fitted curve at half-maximal effect
Procedure, shortened: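 Viability was read as ATP luminescence (CellTiter-Glo) after 48 h of compound exposure at 37 C in A673 cells seeded at 500-1,000/well. Titrations reached 46 uM final, with 11 points in the confirmatory screen. Concentration-response curves were fitted directly.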

[6] = qHTS of pediatric cancer cell lines to identify multiple opportunities for drug repurposing: Confirmatory screen for SK-N-MC cells (AID 1347111);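 also: cells exposed to compound for 48 h before the readout; nearly all actives have a fitted effect of over 70% in size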; also: potency is read from the fitted curve at half-maximal effect;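 as to activity change, negative = cytotoxic: plate controls were DMSO for no effect and bortezomib for full effect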
Procedure, shortened: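 SK-N-MC cells at 500-1,000 cells/well in growth media were pre-incubated 5 h, then exposed to compounds at 11-point dilutions for 48 h at 37 degrees C, 5% CO2. Viability was read as CellTiter-Glo luminescence.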

[7] = qHTS of pediatric cancer cell lines to identify multiple opportunities for drug repurposing: Confirmatory screen for BT-12 cells (AID 1347112); also: nearly all actives have a fitted effect of over 55% in size; also: potency is read from the fitted curve at half-maximal effect; as to activity change, negative = cytotoxic: % is scaled to controls: 0 for no effect and ±100 for the full control effect
Procedure, shortened: as §1

[8] = qHTS of pediatric cancer cell lines to identify multiple opportunities for drug repurposing: Confirmatory screen for DAOY cells (AID 1347114); also: % is scaled to controls: 0 for no effect and ±100 for the full control effect; nearly all actives have a fitted effect of over 65% in size
Procedure, shortened: (§2)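 Viability measured as metabolically active cells via CellTiter-Glo luminescence following 48 hours of compound exposure, 11-point dilutions in confirmatory testing. 500-1,000 cells/well plated 5 hours before dosing; controls were DMSO and 2.3 µM bortezomib.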

[9] = qHTS of pediatric cancer cell lines to identify multiple opportunities for drug repurposing: Confirmatory screen for SJ-GBM2 cells (AID 1347116); also: nearly all actives have a fitted effect of over 60% in size;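 as to activity change, negative = cytotoxic: plate controls were DMSO for no effect and bortezomib for full effect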
Procedure, shortened: as §2

[10] = qHTS of pediatric cancer cell lines to identify multiple opportunities for drug repurposing: Confirmatory screen for LAN-5 cells (AID 1347113); also: % is scaled to controls: 0 for no effect and ±100 for the full control effect; nearly all actives have a fitted effect of over 65% in size
Procedure, shortened: as §1

NC(CO)(CO)CO
inactive: Potency [1] | Potency [2] | Potency [3] | Potency [4] | Potency [5] | Potency [7] | Potency [8] | Potency [9]
active: Potency [6] 8.27 µM

CC[C@@H](CO)NCCN[C@@H](CC)CO
inactive: Potency [1] | Potency [2] | Potency [3]

CCN1CCCC1=O
inactive: Potency [1] | Potency [2] | Potency [3]

Nc1nc2ncc(CNc3ccc(C(=O)N[C@@H](CCC(=O)O)C(=O)O)cc3)nc2c(=O)[nH]1
inactive: Potency [1] | Potency [2] | Potency [3]

NC(=O)CC[C@@H]1NC(=O)[C@H](Cc2ccccc2)NC(=O)[C@H](Cc2ccc(O)cc2)NC(=O)CCSSC[C@@H](C(=O)N2CCC[C@H]2C(=O)N[C@@H](CCCN=C(N)N)C(=O)NCC(N)=O)NC(=O)[C@H](CC(N)=O)NC1=O
inactive: Potency [1] | Potency [2] | Potency [3] | Potency [4] | Potency [5] | Potency [6] | Potency [7] | Potency [10] | Potency [8] | Potency [9]

CN=C(NC#N)NCCSCc1csc(N=C(N)N)n1
inactive: Potency [1] | Potency [2] | Potency [3]

CCCC(=O)O[C@]1(C(=O)CO)CC[C@H]2[C@@H]3CCC4=CC(=O)CC[C@]4(C)[C@H]3[C@@H](O)C[C@@]21C
inactive: Potency [1] | Potency [2] | Potency [3] | Potency [4] | Potency [5] | Potency [6] | Potency [7] | Potency [8] | Potency [9]

N[C@H](Cc1c[nH]c2ccccc12)C(=O)O
inactive: Potency [1] | Potency [2] | Potency [3]

CCn1cc(C(=O)O)c(=O)c2cnc(N3CCCC3)nc21
inactive: activity change, negative = cytotoxic [1] 4.15% [at 9.22 µM] | activity change, negative = cytotoxic [2] 8.92% [at 9.22 µM] | activity change, negative = cytotoxic [3] 12.6% [at 9.22 µM]

CN1CCN(C(c2ccccc2)c2ccccc2)CC1
inactive: Potency [1] | Potency [2] | Potency [3]

Cc1ccccc1C(=O)Nc1ccc(C(=O)N2CCCC(N(C)C)c3ccccc32)cc1 (configuration not stated)
inactive: Potency [1] | Potency [2]
active: Potency [3] 16.8 µM

C[C@]12C=CC(=O)C=C1[C@@H](F)C[C@@H]1[C@@H]2[C@@H](O)C[C@@]2(C)[C@H]1CC[C@]2(O)C(=O)CO
inactive: Potency [1] | Potency [2] | Potency [3] | Potency [4] | Potency [5] | Potency [6] | Potency [7] | Potency [10] | Potency [8]

Cc1cc(=O)n(-c2ccccc2)n1C
inactive: Potency [1] | Potency [2] | Potency [3]

Cc1nc2n(c(=O)c1CCN1CCC(c3noc4cc(F)ccc34)CC1)CCC[C@H]2O
inactive: Potency [1] | Potency [2] | Potency [3]

COc1cc(/C=C/C(=O)O[C@H]2CC[C@]34C[C@]35CC[C@]3(C)[C@@H]([C@H](C)CCC=C(C)C)CC[C@@]3(C)[C@@H]5CC[C@H]4C2(C)C)ccc1O
inactive: Potency [1] | Potency [2] | Potency [3]

COc1cc(C(=S)N2CCOCC2)cc(OC)c1OC
inactive: Potency [1] | Potency [2] | Potency [3]

NC[C@H]1O[C@H](O[C@H]2[C@H](O)[C@@H](O[C@H]3O[C@H](CO)[C@@H](O)[C@H](N)[C@H]3O)[C@H](N)C[C@@H]2N)[C@H](N)[C@@H](O)[C@@H]1O
inactive: Potency [1] | Potency [2] | Potency [3]

O=C1OC(c2ccc(O)cc2)(c2ccc(O)cc2)c2ccccc21
inactive: Potency [1] | Potency [2] | Potency [3]

CC(=O)OCC(=O)[C@@]1(O)CC[C@H]2[C@@H]3CCC4=CC(=O)C=C[C@]4(C)[C@H]3[C@@H](O)C[C@@]21C
inactive: Potency [1] | Potency [2] | Potency [3] | Potency [4] | Potency [5] | Potency [6] | Potency [7] | Potency [8] | Potency [9]

CNCC[C@@H](Oc1ccccc1C)c1ccccc1
inactive: Potency [1] | Potency [2] | Potency [3]

CN(C)CCOc1ccccc1Cc1ccccc1
inactive: Potency [1] | Potency [2] | Potency [3]

C[C@H]1[C@H](NC(=O)/C(=N/OC(C)(C)C(=O)O)c2csc(N)n2)C(=O)N1S(=O)(=O)O (stereo in doubt)
inactive: Potency [1] | Potency [2] | Potency [3]

Cc1c(C)n(CCN(C)C)c2ccc(C(=O)OCCN(C)C)cc12
inactive: Potency [1] | Potency [2] | Potency [3]

CC(C)(C(=O)c1cccnc1)c1cccnc1
inactive: Potency [1] | Potency [2] | Potency [3] | Potency [4] | Potency [7] | Potency [8]
active: Potency [5] 0.369 µM | Potency [6] 2.93 µM

CC(C)=CCC1C(=O)N(c2ccccc2)N(c2ccccc2)C1=O
inactive: Potency [1] | Potency [2] | Potency [3]

CCCCOc1cc(C(=O)NCCN(CC)CC)c2ccccc2n1
inactive: Potency [1] | Potency [2] | Potency [3]

CCN(CC)CCNC(=O)COc1ccc(Cl)cc1
inactive: Potency [1] | Potency [2] | Potency [3]

CN(C)CC/C=C1/c2ccccc2COc2ccc(CC(=O)O)cc21
inactive: Potency [1] | Potency [2] | Potency [3]

C/C=C(/C(=C/C)c1ccc(O)cc1)c1ccc(O)cc1
inactive: Potency [1] | Potency [2] | Potency [3]

CCOC(=O)COc1ccc2c(C)c(CCN(CC)CC)c(=O)oc2c1Cl
inactive: Potency [1] | Potency [2] | Potency [3]

CCOc1ccc2nc3cc(N)ccc3c(N)c2c1
inactive: Potency [1] | Potency [2]
active: Potency [3] 18.8 µM | Potency [5] 18.5 µM | Potency [7] 16.5 µM

CCCCCCCCCCCCCCCC[N+](C)(C)CC
active: Potency [3] 13.3 µM
